We go through 96 molecules from PubChem BioAssay AID1259374 (The Scripps Research Institute Molecular Screening Center, 2018).

For orientation: inhibition means the drop in the measured response relative to a control, in per cent.

The campaign covered roughly 650,000 compounds. About 5,900 (0.91%) were called active. The entries come from a sample that favours actives as a whole. Unmarked numbers belong to inactive results. No stated cut-off is given here; in the data, active means inhibition above about 50%; inactive means the rest.

Sequence of Microphthalmia-associated transcription factor (Homo sapiens) (O75030 whole entry, looked up): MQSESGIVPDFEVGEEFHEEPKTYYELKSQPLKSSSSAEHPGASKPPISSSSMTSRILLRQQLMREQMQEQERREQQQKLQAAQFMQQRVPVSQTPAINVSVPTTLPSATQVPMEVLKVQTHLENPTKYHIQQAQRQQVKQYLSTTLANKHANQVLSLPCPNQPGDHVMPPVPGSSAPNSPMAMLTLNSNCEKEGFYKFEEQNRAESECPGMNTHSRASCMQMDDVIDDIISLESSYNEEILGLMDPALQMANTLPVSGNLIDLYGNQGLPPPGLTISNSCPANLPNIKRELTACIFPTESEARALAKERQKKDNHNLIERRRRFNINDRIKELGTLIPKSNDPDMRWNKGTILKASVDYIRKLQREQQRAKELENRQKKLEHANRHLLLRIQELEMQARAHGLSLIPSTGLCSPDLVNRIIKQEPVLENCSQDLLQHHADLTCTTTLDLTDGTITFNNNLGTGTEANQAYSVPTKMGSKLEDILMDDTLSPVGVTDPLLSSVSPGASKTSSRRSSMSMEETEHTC

This assay has as its target Microphthalmia-associated transcription factor (Homo sapiens) (UniProt O75030). As to the kind of experiment: MITF inhibitors, primary screen, biochemical, AlphaScreen, human (AID 1259374).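 Further: 0% = vehicle wells with protein.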 As to conditions: AlphaScreen MITF homodimerization, bead proximity signal; at 2.6 µM; hits give high values. For orientation: Bead proximity is the source of the signal in Alpha formats.
Consider `COc1cccc(/C=C(\C#N)c2nc3ccc(C)cc3[nH]2)c1OC`, for which the inhibition was 7.46%.

Consider `NS(=O)(=O)c1ccc(NSc2ccccc2[N+](=O)[O-])cc1`, for which the inhibition is 13.8%.

`COc1ccc(NC(=O)NN2CCN(C)CC2)c(OC)c1`: the inhibition is -3.56%.

`CCOC(=O)N1CCN(Cc2cc(Br)c(OC)cc2OC)CC1`: the inhibition is 8.78%.

On to `CN1CCc2cc(CNC(=O)CC3C(=O)NCCN3CCc3ccccc3)ccc21` (stereo unspecified), for which the inhibition is -15.3%.

For the molecule `O=C(c1ccccc1)N1CCN(CC(O)COc2cccc(Cl)c2)CC1` (stereo unspecified), the inhibition is -18.1%.

Turning to `COc1ccc(CCN2CCC(c3nc(-c4ccc5c(c4)OCO5)no3)CC2)cc1OC`, the inhibition is 7.81%.

In the case of `O=C(N/N=C/c1cc(Br)ccc1O)c1cc(Br)ccc1O`, the inhibition was 8.32%.

In the case of `CC(C)(C)n1nnnc1C(c1ccc2ncccc2c1)N1CCSCC1` (stereo unspecified), the inhibition was 65.2% (active).

With `Cc1cc(C)cc(N(CC(=O)NC2CCCC2)C(=O)CCC(=O)Nc2cc(C)on2)c1`, the inhibition is 5.39%.

Regarding `COc1cccc(C(=O)N2CCN(C(=O)c3cccc(OC)c3)CC2)c1`, the inhibition is -5.18%.

Regarding `COc1cc(C=O)ccc1OCCCN1CCCCC1`, the inhibition was 34.3%.

`O=C(CN1CCCCCC1)N/N=C/c1ccc(Cl)cc1`: the inhibition was 20%.

For `O=CN1CCN(S(=O)(=O)c2ccccc2[N+](=O)[O-])CC1`, the inhibition is -7.16%.

Turning to `COc1ccc(NC(=O)Cn2nnc(C(=O)Nc3cc(Cl)ccc3OC)c2N)cc1`, the inhibition is -3.11%.

For the molecule `OCCN1CCN(C(c2ccc(F)cc2)c2ccc3cccnc3c2O)CC1` (stereo unspecified), the inhibition is 50.6% (active).

As for `Cc1ccc(NC(=O)Cn2ccsc2=N)cc1F`, the inhibition was 6.14%.

As for `COc1cccc(C(=O)N2CCN(Cc3cc(OC)c(OC)cc3OC)CC2)c1`, the inhibition is 63.4% (active).

Take `O=C(O)CN1C(=O)/C(=C\c2ccc(O)c(Br)c2)SC1=S`: the inhibition is 17.2%.

`CCN(CC)C(=O)C1CCCN(c2cccc(C(=O)NCCOc3ccccc3)c2)C1` (stereo unspecified): the inhibition was 17.9%.

For the molecule `C=CCN1C(=O)/C(=C\c2cc(OC)ccc2OC)C(=O)NC1=S`, the inhibition was 18.8%.

Regarding `O=C(O)CCCCC1SCC2NC(=O)NC21O` (stereo unspecified), the inhibition is 115% (active).

Turning to `c1ccc(CN2CCC(Nc3nc(NCc4ccc5c(c4)OCO5)nc4c3ncn4C3CCCCC3)CC2)cc1`, the inhibition was 16.3%.

Take `c1ccc(CSc2nc(C3CC3)nc3ccccc23)nc1`: the inhibition was -3.42%.

`Cc1[nH]c(=O)[nH]c(=O)c1S(=O)(=O)N1CCOc2ccccc21`: the inhibition is 5.78%.

With `c1ccc(CCCCNc2nccc(Nc3ccncn3)n2)cc1`, the inhibition was 61.3% (active).

On to `C[n+]1ccc(C(=O)N/N=C/c2ccc(Cl)cc2Cl)cc1`, for which the inhibition is 0.41%.

`COc1ccc(OC(=O)COc2ccc(Br)cc2)cc1`: the inhibition is 1.98%.

As to `O=S(=O)(c1ccc(C2Nc3ccc(Cl)cc3C3C=CCC32)cc1)N1CCOCC1` (stereo unspecified), the inhibition was -9.39%.

For the molecule `CCCC(=O)N=c1sc2cc(S(C)(=O)=O)ccc2n1C`, the inhibition is 19%.

On to `CC(C)(C)n1nnnc1C(c1ccc(Cl)cc1)N1CCSCC1` (stereo unspecified), for which the inhibition is -19.9%.

Turning to `CCOc1ccccc1CN1CCN(Cc2cccnc2)CC1CCO` (stereo unspecified), the inhibition is 8.25%.

For `O=C(Cc1cccc2ccccc12)Nc1nnc(-c2ccco2)o1`, the inhibition was 6.58%.

Regarding `CC(=O)N1CCN(CC(=O)Nc2ccc(C)c(F)c2)CC1`, the inhibition was 52.6% (active).

Turning to `O=C(Nc1cncc(-c2ccncc2)c1)C1COc2ccccc2O1` (stereo unspecified), the inhibition is 17.1%.

As to `O=C(NC1CSC/C1=N\Nc1cc([N+](=O)[O-])cc([N+](=O)[O-])c1)c1ccccc1` (stereo unspecified), the inhibition was 18%.

For the molecule `CCN(CCCNC(=O)Cn1c(=O)[nH]c2ccccc2c1=O)c1cccc(C)c1`, the inhibition is -6.52%.

Turning to `Cc1ccc(C)c(NC(=O)CN(Cc2ccccc2)S(=O)(=O)c2ccc(Br)cc2)c1`, the inhibition is -9.84%.

`CCOC(=O)/C(C#N)=C/c1ccccc1OC`: the inhibition is -4.17%.

On to `COc1ccc(C2CC(C(F)(F)F)n3nc(C(=O)Nc4cccc(C)c4)cc3N2)cc1OC` (stereo unspecified), for which the inhibition is -3.27%.

In the case of `O=C(NNC(=O)c1ccccn1)NC12CC3CC(CC(C3)C1)C2`, the inhibition is 5.98%.

In the case of `Fc1ccc(CN2CCN(C3CCCC3)CC2)cc1`, the inhibition is 57.1% (active).

Regarding `NC(=O)N/N=C1\CCCCC1c1ccccc1` (stereo unspecified), the inhibition is -1.85%.

For `CCCCSc1nnc(CNC(=O)Cc2ccccc2)n1-c1ccc(Cl)c(Cl)c1`, the inhibition is 15.1%.

On to `CCN(CC)CC(=O)Nc1c2c(nc3ccccc13)N(c1cccc(C)c1)CC2`, for which the inhibition was 65.6% (active).

As for `N#Cc1ccc(OCC(=O)Nc2ccccc2Cl)cc1`, the inhibition was 12.2%.

In the case of `COc1cccc(OC)c1C(=O)N1CCN(Cc2ccccc2F)CC1`, the inhibition was 55.7% (active).

With `N#CCSc1nc2[nH]ncc2c(=O)n1-c1cccc(C(F)(F)F)c1`, the inhibition was 1.44%.

With `COc1ccc(C(=O)N2CCCCO2)cc1OC1CCN(C(C)=O)CC1`, the inhibition was 2.51%.

For `CCNCc1ccc(OCC(=O)Nc2ccc(OC)cc2)c(OC)c1`, the inhibition was -12.6%.

For the molecule `OCCN1CCN(CC(O)COCCOc2ccc(Cl)cc2)CC1` (stereo unspecified), the inhibition was -9.2%.

For the molecule `O=C(CSc1nc2ccsc2c(=O)n1-c1ccc(Cl)cc1)N1CCCC1`, the inhibition is -8.93%.

`CCOc1ccc(CN2CCCC(C(=O)N(C)Cc3ccccc3)C2)cc1` (stereo unspecified): the inhibition was 45.6%.

As to `CCCn1c(=O)c(C(=O)NCc2ccc(Cl)cc2)c(O)c2ccccc21`, the inhibition is 13.8%.

As for `Cc1cc(C(F)(F)F)nn1CC(=O)Nc1ccc(I)c(Cl)c1`, the inhibition is 6.94%.

In the case of `CCNc1cc(NCCO)c2noc3c2c1C(=O)c1ccccc1-3`, the inhibition was 27.5%.

On to `Cc1ccc(/C=C(\C#N)C(N)=O)c(C)c1`, for which the inhibition was 6.24%.

As to `COc1cc(CN2CCN(Cc3ccc(OC)c(OC)c3)CC2)cc(OC)c1`, the inhibition is 71.4% (active).

As for `CC(C)N1CCC(N2CCN(Cc3cc(F)ccc3F)CC2CCO)CC1` (stereo unspecified), the inhibition is 5.34%.

Regarding `CCCN1CCC(N2CCN(c3cccc(Cl)c3)CC2)CC1`, the inhibition is 15%.

Take `N#C/C(=C/c1ccc(-c2ccc(F)cc2)o1)C(=O)N1CCCCC1`: the inhibition was -2.65%.

For `CC(C)C(Nc1nc(N2CCC[C@H]2C(=O)O)ccc1[N+](=O)[O-])C(=O)O` (stereo partly specified), the inhibition is 4.19%.

`COc1ccc(-c2nc(Nc3cc(OC)c(OC)c(OC)c3)c3[nH]cnc3n2)cc1`: the inhibition is 63.2% (active).

For the molecule `Cc1ccc(OCCCNC2CCCC2)c(I)c1`, the inhibition was 29.7%.

For `O=C(NC1CC1)C1CCC(=O)N1Cc1ccccc1Cl` (stereo unspecified), the inhibition is -6.74%.

Turning to `Cc1ccc(OCCCNCCN)c(Br)c1`, the inhibition is 5.41%.

`CSc1ccccc1C(=O)NCc1c(C)ncc2c1CCN(C(=O)c1cc(C)oc1C)C2`: the inhibition was 12.3%.

`CCCS(=O)(=O)N1CCc2ccc(NC(=O)/C=C/c3ccco3)cc2C1`: the inhibition is 14.1%.

As to `COc1ccc(NC(=O)c2cc(C3CC3)on2)cc1`, the inhibition is -14%.

Turning to `CC(C)OC(=O)C1=c2/c(=C/c3ccco3)c(N)c(C#N)n2C(=O)C(c2ccco2)S1` (stereo unspecified), the inhibition was 14.9%.

As to `Cc1ccc(CN2CCOCC2)c(C)c1`, the inhibition was -2.63%.

Regarding `CCCS(=O)(=O)N1CCC(O)(c2cccnc2)CC1`, the inhibition is 13.4%.

Turning to `COC(=O)c1ccc(C2Nc3c(C(=O)OC)cccc3C3C=CCC32)cc1` (stereo unspecified), the inhibition was 4.19%.

For `Cc1cc(-c2cnc(N3CCCCC3)nc2C2CCNCC2)on1`, the inhibition was -11%.

With `CN(Cc1ccccc1)C(=O)CCC1CCN(C(=O)CCc2ccccn2)CC1`, the inhibition was -1.89%.

Take `CCOC(=O)COc1cccc2c1CCN(Cc1ccccc1)C2=O`: the inhibition was -3.19%.

On to `O=C(Nc1ccc(-c2ccncc2)c(C(F)(F)F)c1)C1COc2ccccc2O1` (stereo unspecified), for which the inhibition is 53.1% (active).

On to `CCOc1cc(C2C3=C(CCCC3=O)N(CC)C3=C2C(=O)CCC3)cc(Cl)c1O`, for which the inhibition is 3.45%.

As for `O=c1[nH]cnc2nc(N/N=C/c3ccc(Cl)cc3)[nH]c12`, the inhibition was -5.83%.

Take `Cc1ccc(NC(=O)c2cc3n(n2)C(C(F)(F)F)CC(c2ccc(Cl)c(Cl)c2)N3)cc1C` (stereo unspecified): the inhibition is 12.4%.

With `C=CCc1ccc(OCCN2CC(C)OC(C)C2)c(OC)c1` (stereo unspecified), the inhibition was 34.3%.

In the case of `CCOC(=O)N/N=C/c1ccc(OS(=O)(=O)c2ccc(C)cc2)c(OC)c1`, the inhibition was 2.78%.

For `O=[N+]([O-])c1ccccc1CN1CCN(Cc2cccnc2)CC1`, the inhibition was 61.9% (active).

As for `COc1ccc(C(=O)N2CCN(Cc3ccccc3C(F)(F)F)CC2)cc1OC`, the inhibition is 83.3% (active).

In the case of `NC(=O)c1ccc(N=Cc2cccc(O)c2O)cc1`, the inhibition was 25.2%.

With `CSc1ccc(CN2CCN(C(=O)c3cccc(F)c3)CC2)cc1`, the inhibition is 34.1%.

On to `Cc1ccc(/C=C2/C(=O)N(C)C(=S)N(c3ccccc3)C2=O)s1`, for which the inhibition was 23.2%.

With `Cc1nnc(N2CCC(Cc3ccccc3)CC2)c2ccccc12`, the inhibition is 66.8% (active).

`COC(=O)c1cccc(NC(=O)c2ccccc2NS(=O)(=O)c2ccc(C)cc2)c1C`: the inhibition is -6.07%.

As for `CCOc1ccccc1N(CC(=O)NC(C)(C)CC)C(=O)CCC(=O)Nc1nccs1`, the inhibition was -1.1%.

Regarding `CC(C)CC(C(=O)O)N1C(=O)c2ccccc2C1=O` (stereo unspecified), the inhibition was 6.74%.

As for `CC(Nc1ccc(-c2cccc(C=O)c2)cn1)c1ccc(F)cc1` (stereo unspecified), the inhibition is 7.6%.

In the case of `COc1ccc(CN2CCCC(C(=O)N3CCCCC3)C2)cc1` (stereo unspecified), the inhibition is 57.8% (active).

As to `Cc1ccc(NC(=O)c2c(N)sc3c2CCCCC3)cc1`, the inhibition was -9.3%.

With `CC(C)(CO)NC(=O)CCC1(Cc2ccc3ccccc3c2)CCC(=O)N1` (stereo unspecified), the inhibition is 5.16%.

As to `O=C(O)c1cccc(-n2[nH]c(-c3ccccc3)cc2=O)c1`, the inhibition is 7.2%.
